# Measured values published in PubChem BioAssay (NCATS).
# Inconclusive results are not listed. A number with no mark means an inactive call. Activity calls are given as the source filed them. The call rests on the fitted dose curve; in most records, active means well fitted inhibition curve with a large enough effect; inconclusive means small, poorly fitted or top-dose-only effect; inactive means flat fitted curve, though single readings scatter.
# Test system: HaCat
# Test: Cytotoxic Profiling of Annotated Libraries Using Quantitative High-Throughput Screening (AID 1296008); further: nearly all actives have a fitted effect of over 60% in size
# Conditions: Five cell lines viability, CellTiter-Glo ATP luminescence, 48-72 h; max response: active compounds read low
# Summary of the method: (§1)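 Compounds were pin-transferred onto cells and incubated 48 or 72 hr at 37 degree Celsius, 95% humidity. CellTiter-Glo was added, plates sat 10 min at room temperature, then ATP-coupled luminescence was imaged as the viability read-out.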
# On the % scale 0 is the no-effect control and ±100 the full control effect.
row,Compound,outcome
1,O=C(O[C@H]1[C@@H]2C[C@@H]3OC[C@@](O)([C@H]2[C@H](O[C@@H]2O[C@H](CO)[C@@H](O)[C@H](O)[C@H]2O)O3)[C@@H]1O)c1ccccc1,inactive
2,C[C@H]1C[C@H]2[C@@H]3CCC4=CC(=O)C=C[C@]4(C)[C@@]3(F)[C@@H](O)C[C@]2(C)[C@@]1(O)C(=O)COP(=O)(O)O,inactive
3,CCOC(=O)c1ccc(N(C)c2csc(-c3ccccc3)n2)cc1,inactive
4,C[C@@H]1C[C@H](O[C@@H]2O[C@H](CO[C@@H]3OC[C@](O)(CO)[C@H]3O)[C@@H](O)[C@H](O)[C@H]2O)CC(C)(C)[C@H]1/C=C/[C@@H](C)O,inactive
5,Oc1ccc([C@H]2COc3cc(O)ccc3C2)cc1,inactive
6,CC(C)(C)c1cc(CN2CCN(CC(O)c3ccc(Cl)cc3)CC2)cc(C(C)(C)C)c1O (centres undefined),inactive
7,COc1cc(C2c3cc(O)c(OC)cc3CC(CO)C2CO)ccc1O (centres undefined),inactive
8,O=C1Nc2ccc(O)cc2O[C@H]1O[C@@H]1O[C@H](CO)[C@@H](O)[C@H](O)[C@H]1O,inactive
9,Clc1ccc2c(c1)C1=NCCN1c1c(-c3noc(C4CC4)n3)ncn1-2,inactive
10,C=C[C@H]1[C@H](O[C@@H]2O[C@H](CO)[C@@H](O)[C@H](O)[C@H]2O)OC=C(C(=O)OC)[C@H]1C[C@@H]1N[C@H](C(=O)O)Cc2c1[nH]c1ccccc21,inactive

# Test system: KB-3-1
# Test: as above
# Conditions: Five cell lines viability, CellTiter-Glo ATP luminescence, 48-72 h; max response: active compounds read low
# Summary of the method: as §1
Compound,max response [%],outcome
C=CC1C(O[C@@H]2O[C@H](CO)[C@@H](O)[C@H](O)[C@H]2O)OC=C(C(=O)OC)C1CC(=O)O (some centres undefined),9.2,
CC(C)(O)c1ccc2c(c1)C(O)CC1C(C)(C(=O)O)CCCC21C (centres undefined),3.03,
CC(C)(O)C1CCC2(C)C3C(O)C4C(C13)C42CO (centres undefined),9.17,
O=c1ccn(C2OC(CO)C(O)C2O)c(=O)[nH]1 (centres undefined),,inactive
CCCC(N[C@@H](C)C(=O)N1[C@H](C(=O)O)C[C@@H]2CCCC[C@@H]21)C(=O)OCC (some centres undefined),,inactive
CCC[C@@H]1C[C@@H](C(=O)N[C@@H]([C@H]2O[C@H](SC)[C@H](O)[C@@H](O)[C@@H]2O)[C@@H](C)O)N(C)C1,,inactive
COc1cc([C@H]2OC[C@@H]3[C@@H](c4ccc(O[C@@H]5O[C@H](CO)[C@@H](O)[C@H](O)[C@H]5O)c(OC)c4)OC[C@]23O)ccc1O,3.2,
O=C(OCc1cccc(O)c1O[C@@H]1O[C@H](CO)[C@@H](O)[C@H](O)[C@H]1O)C1(O)C(=O)C2C=CC1C1C=CC(=O)C(O)(C(=O)OCc3cccc(O)c3O[C@@H]3O[C@H](CO)[C@@H](O)[C@H](O)[C@H]3O)C21 (some centres undefined),,inactive
COC(=O)CC[C@@H](C)[C@H]1CC[C@H]2[C@@H]3CC(=O)[C@H]4C[C@H](OC(C)=O)CC[C@]4(C)[C@H]3CC[C@]12C,,inactive
FC(F)(F)c1cc(C(F)(F)F)c2ccc3nc(-c4nnco4)cn3c2n1,-10,
COc1c(C)c2c(c(O)c1C/C=C(\C)CC/C=C(\C)CCC(=O)O)C(=O)OC2,,inactive
CC[C@@H](c1ccc(F)c(F)c1)n1c(C(=O)OC)c(-c2ccno2)[nH]c1=S,5.04,
CC(C)=CCC/C(C)=C/CC/C(C)=C/CC[C@]1(C)CCc2cc(O)cc(C)c2O1,1.67,
CC1=CC(=O)CC(C)(C)C1CCC(C)OC1OC(COC(=O)c2cc(O)c(O)c(O)c2)C(O)C(O)C1O (centres undefined),,inactive
COc1ccc(/C=C/C(=O)O[C@H]2[C@@H]3C=CO[C@@H](O[C@@H]4O[C@H](CO)[C@@H](O)[C@H](O)[C@H]4O)[C@@H]3[C@@]3(CO)O[C@@H]23)cc1O,,inactive
Cc1ncc([N+](=O)[O-])n1CC(O)CN1CCOCC1 (centres undefined),,inactive
C=CC(C)(O)CC/C=C(/C)C(=O)OC1C(OC2OCC(OC3OC(CO)C(O)C(O)C3O)C(OC3OCC(O)C(OC4OC(C)C(O)C(O)C4O)C3O)C2O)COC(OC(=O)C23CCC(C)(C)CC2C2=CCC4C5(C)CCC(OC6OC(CO)C(OC7OC(CO)C(O)C(OC8OCC(O)C(O)C8O)C7O)C(O)C6O)C(C)(C)C5CCC4(C)C2(C)CC3O)C1O (centres undefined),-5.7,
O=C1C[C@@H](c2ccc(O)cc2)Oc2cc(O)ccc21,3.42,
CC(C)CC(=O)n1cc(C(N)=O)c(=O)cc1C(O)c1ccccc1 (centres undefined),,inactive
COc1cc([C@H]2OC[C@]3(OC(C)=O)[C@@H](c4ccc(O[C@@H]5O[C@H](CO)[C@@H](O)[C@H](O)[C@H]5O)c(OC)c4)OC[C@H]23)ccc1O,,inactive

Compound,max response [%],outcome
CC(C)=CCc1ccc(Oc2c(O)cc(C)cc2CO)c(C(=O)O)c1O,,inactive
O=C(O)CCc1cccc(O[C@@H]2O[C@H](CO)[C@@H](O)[C@H](O)[C@H]2O)c1O,,inactive
COC(=O)[C@@]1(O)C=CC[C@@H]2[C@@]3(C)C[C@@H](c4ccoc4)OC(=O)[C@H]3CC[C@]21C,0.0207,
CC(C)CC(=O)OC[C@H]1O[C@@](COC(=O)CC(C)C)(O[C@H]2O[C@H](CO)[C@@H](O)[C@H](O)[C@H]2O)[C@@H](OC(=O)CC(C)C)[C@@H]1OC(=O)CC(C)C,9.19,
C=CC(C)(C)O[C@@H]1O[C@H](CO[C@@H]2OC[C@](O)(CO)[C@H]2O)[C@@H](O)[C@H](O)[C@H]1O,,inactive
CCC(C)/C=C(C)/C=C/C1=CC2=C(Cl)C(=O)C(C)(OC(C)=O)C(=O)C2=CN1C1CCCCN(C(CCC(N)=O)C(=O)O)C1=O (centres undefined),,inactive
CN[C@@H]1[C@@H](O)[C@@H](O[C@@H]2[C@@H](O)[C@H](O[C@H]3O[C@H](CN)[C@@H](O)[C@H](O)[C@H]3O)[C@@H](N)C[C@H]2NC(=O)[C@@H](O)CN)OC[C@]1(C)O,-2.9,
O=C(O)C[C@@H](NC(=O)c1cc(-c2ccc(-c3ccncc3)cc2)cs1)c1ccccc1,4.03,
CC(CCC1(O)OC2CC3C4CCC5CC(O[C@@H]6O[C@H](CO)[C@@H](O)[C@H](O)[C@H]6O[C@@H]6OC[C@@H](O)[C@H](O)[C@H]6O)C(O)CC5(C)C4CCC3(C)C2C1C)CO[C@@H]1O[C@H](CO)[C@@H](O)[C@H](O)[C@H]1O (some centres undefined),,inactive
O=C(O[C@H]1[C@@H]2C[C@@H]3OC[C@@](O)([C@H]2[C@H](O[C@@H]2O[C@H](CO)[C@@H](O)[C@H](O)[C@H]2O)O3)[C@@H]1O)c1ccccc1,,inactive
C[C@H]1C[C@H]2[C@@H]3CCC4=CC(=O)C=C[C@]4(C)[C@@]3(F)[C@@H](O)C[C@]2(C)[C@@]1(O)C(=O)COP(=O)(O)O,,inactive
CCOC(=O)c1ccc(N(C)c2csc(-c3ccccc3)n2)cc1,0.515,
C[C@@H]1C[C@H](O[C@@H]2O[C@H](CO[C@@H]3OC[C@](O)(CO)[C@H]3O)[C@@H](O)[C@H](O)[C@H]2O)CC(C)(C)[C@H]1/C=C/[C@@H](C)O,,inactive
Oc1ccc([C@H]2COc3cc(O)ccc3C2)cc1,0.946,
CC(C)(C)c1cc(CN2CCN(CC(O)c3ccc(Cl)cc3)CC2)cc(C(C)(C)C)c1O (centres undefined),-8.12,
COc1cc(C2c3cc(O)c(OC)cc3CC(CO)C2CO)ccc1O (centres undefined),,inactive
O=C1Nc2ccc(O)cc2O[C@H]1O[C@@H]1O[C@H](CO)[C@@H](O)[C@H](O)[C@H]1O,,inactive
Clc1ccc2c(c1)C1=NCCN1c1c(-c3noc(C4CC4)n3)ncn1-2,,inactive
C=C[C@H]1[C@H](O[C@@H]2O[C@H](CO)[C@@H](O)[C@H](O)[C@H]2O)OC=C(C(=O)OC)[C@H]1C[C@@H]1N[C@H](C(=O)O)Cc2c1[nH]c1ccccc21,-4.8,
